Source: PubChem BioAssay
DT40 TDP1 CPT = growth inhibition of DT40 Tdp1-/-;hTDP1 cells with camptothecin (screen for TDP1 inhibitors) | chicken DT40 Tdp1-/-;hTDP1 cells + 20 nM CPT, ATP luminescence, 48 h | Potency, µM (titrated, usually from 46.2 µM), inactives show top-dose activity change, negative = growth inhibition, hits mostly inhibitors | 12% of 420,000 active; further: potency means the concentration at half of the fitted maximal effect; on the % scale 0 is the no-effect control and ±100 the full control effect; nearly all actives have a fitted effect of over 55% in size
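Chicken DT40 Tdp1-/- cells stably complemented with human TDP1 were seeded at 400 cells/well in medium containing 20 nM camptothecin, exposed to pin-transferred compounds, and grown at 37 °C for at least 48 hr. Viability was read as ATP luminescence.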
TDP1 cell noCPT = qHTS for Inhibitors of human tyrosyl-DNA phosphodiesterase 1 (TDP1): qHTS in cells in absence of CPT. DT40 Tdp1-/- hTDP1 cells, no CPT, ATP luminescence, 48 h. Potency, µM (top dose mostly 46.2 µM), inactives show at the top dose activity change, negative = growth inhibition, actives largely listed as inhibitors. 15% of 420,000 active; further: potency means the concentration at half of the fitted maximal effect; on the % scale 0 is the no-effect control and ±100 the full control effect; nearly all actives have a fitted effect of over 55% in size
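Camptothecin absent (DMSO only). Human TDP1-complemented DT40 knockout cells, 400 cells/well, 37 °C for minimum 48 hr; ATP measured via CellTiter-Glo, 30 min dark incubation, luminescence.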
IL1B secr inh = inhibitors of inflammasome signaling (IL-1 beta secretion); AID 743279; activity change, % at 57.5 µM; THP-1 LPS/ATP IL-1B secretion, AlphaLISA, 16 h; active compounds read low; 4.7% of 360,000 active; in the data active means activity change below about -50%; inconclusive means mostly about -30% to -49%; further: on the % scale 0 is the no-effect control and ±100 the full control effect
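Secreted IL-1B measured by AlphaLISA bead assay after 16 h compound exposure of THP-1 cells; compounds (final up to 57.5 uM) added 1 h before LPS (250 ng/mL) and ATP (1.25 mM) stimulation; lower signal means less secretion.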
HepG2 tox = kills HepG2 cells in TGF-b inhibitor counter-screen | Potency, µM (doses to about 46.1 µM), for inactives: at the highest dose activity change, negative = cytotoxicity, usual class: cytotoxic | AID 588856 | HepG2 CAGA-GFP viability, ATP luminescence, 18 h | 0.76% of 410,000 active; further: potency means the concentration at half of the fitted maximal effect
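CellTiter-Glo luminescence gave cytotoxicity after 18 hours at 37 degrees C. The cells were HepG2 CAGA-GFP in 1% FBS DMEM, stimulated with 500 pg/mL TGF-beta after compound addition. %Activity was normalised to no-cell wells (complete cell-killing) and DMSO (no toxicity), and curves were fitted and classified.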
TDP1 inh = inhibitors of human tyrosyl-DNA phosphodiesterase TDP1 | Q9NUW8 | recombinant TDP1, AlphaScreen DNA substrate cleavage | Potency, µM (series often up to 130 µM), without a hit: top-dose activity change, negative = inhibition, hits mostly inhibitors | 0.28% of 350,000 active; further: potency means the concentration at half of the fitted maximal effect; on the % scale 0 is the no-effect control and ±100 the full control effect; nearly all actives have a fitted effect of over 40% in size
Target sequence (Q9NUW8 whole entry, looked up): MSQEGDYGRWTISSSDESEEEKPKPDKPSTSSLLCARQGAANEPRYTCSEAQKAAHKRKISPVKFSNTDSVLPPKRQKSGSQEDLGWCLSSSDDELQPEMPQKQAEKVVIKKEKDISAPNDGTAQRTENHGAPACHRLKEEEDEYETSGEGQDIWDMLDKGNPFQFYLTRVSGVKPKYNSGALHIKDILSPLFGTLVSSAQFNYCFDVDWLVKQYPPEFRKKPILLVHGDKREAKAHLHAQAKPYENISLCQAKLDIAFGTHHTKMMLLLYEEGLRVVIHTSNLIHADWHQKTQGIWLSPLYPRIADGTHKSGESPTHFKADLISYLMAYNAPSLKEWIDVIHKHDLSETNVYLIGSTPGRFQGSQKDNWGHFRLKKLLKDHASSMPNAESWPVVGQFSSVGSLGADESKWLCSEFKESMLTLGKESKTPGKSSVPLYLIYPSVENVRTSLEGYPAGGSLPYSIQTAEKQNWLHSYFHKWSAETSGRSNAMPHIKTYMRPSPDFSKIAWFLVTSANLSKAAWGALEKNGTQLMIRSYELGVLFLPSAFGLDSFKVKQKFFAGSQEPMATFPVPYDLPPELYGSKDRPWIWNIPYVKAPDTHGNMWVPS
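Recombinant E. coli-expressed Tdp1 (1 nM) preincubated with compound 15 min at RT, then 5'-biotin/3'-phosphotyrosine-FITC DNA substrate (15 nM) added for 5 min. AlphaScreen beads (10 ug/ml) added, 10 min RT; tyrosine-FITC cleavage read as signal loss.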
TGFb SMAD3 inh = TGF-b pathway inhibition | 1.2% of 410,000 active | HepG2 CAGA-GFP TGF-b/SMAD3 reporter, GFP fluorescence, 18 h; TGF-beta stimulated, 500 pg/mL final | Potency, µM (top dose mostly 46.1 µM), for inactives: top-dose activity, negative = inhibition, actives largely listed as inhibitors | AID 588855; further: potency means the concentration at half of the fitted maximal effect; on the % scale 0 is the no-effect control and ±100 the full control effect; nearly all actives have a fitted effect of over 65% in size
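Cell-based qHTS in HEPG2 carrying a CAGA-GFP Smad reporter; compounds added before 500 pg/mL final TGF-beta, 18 h incubation at 37 degrees C, GFP fluorescence quantified per cell by imaging cytometry.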
Numbers without * were called inactive; u = inconclusive; x = not tested or not shown; [ ] = another dose, or the depositor's remark. In the library only some 18% were active in any assay of this set; here they are far more common. Unless noted, the call rests on the fitted dose curve; in most records, active means well fitted curve in the direction sought with a large enough effect; inconclusive means small, poorly fitted or top-dose-only effect, or another doubt; inactive means no such curve, though single readings can be large; an effect the other way counts as inactive or inconclusive.

SMILES	DT40 TDP1 CPT	TDP1 cell noCPT	IL1B secr inh	HepG2 tox	TDP1 inh	TGFb SMAD3 inh
Cc1ccc(S(=O)(=O)N2CCOCC2)cc1NC(=O)COC(=O)CNC(=O)c1ccc(Cl)cc1Cl	1%	8%	-2	-4%	4%	-6%
Cc1ccc(S(=O)(=O)N(C)c2ccc(OCC(=O)Nc3ccc(S(C)(=O)=O)cc3)cc2)cc1	18µM*	16µM*	-5	-18%	x	-48%
O=C(CN1CC(c2ccccc2)CC1=O)N/N=C/c1cc(Br)ccc1O (stereo not drawn)	8.2µM*	6.5µM*	71	2%	5%	-12%
CC(C)Oc1cccc(C(=O)Nc2ccc(N3CCN(S(C)(=O)=O)CC3)cc2)c1	8%	-10%	4	-1%	3%	7%
COc1cccc(N2C(=O)N(CC(=O)NCc3cccc(OC)c3OC)c3ccccc3S2(=O)=O)c1	-14%	-17%	x	-13%	-1%	-3%
Cc1sc(N)nc1-c1cccc([N+](=O)[O-])c1	4%	1%	x	-7%	x	13%
C=CCCC(=O)N1C[C@H]2CON(C)[C@H]2C[C@H]1c1ccc(N2CCCCC2)cc1	-9%	-15%	-13	-2%	x	u
Cc1cccc(-c2oc3ccc(-c4ccc5c(c4)OCO5)cc3c2-c2ccc(OC3CCCCO3)cc2)c1 (stereo not drawn)	-19%	-11%	4	-9%	x	10%
O=C(CN1C(=O)NC2(CCCC2)C1=O)OCc1cccc(Br)c1	u	u	1	-15%	0%[56.1 µM]	1%
Cc1cccc(C(=O)Nc2ccc(S(=O)(=O)N3CCC(c4nc5ccccc5s4)CC3)cc2)c1	-22%	u	x	-3%	9%	30%
CC(C)(C)NC(=O)C(c1ccc(C#N)cc1)n1c(=O)c(-c2ccccc2)nc2ccccc21 (stereo not drawn)	u	u	-17	x	x	x
CCCCn1c(SCC(=O)N2c3ccccc3Sc3ccccc32)nc2c1c(=O)n(C)c(=O)n2C	u	26µM*	u	5%	-2%	u
COc1c(Cl)cc(C(=O)Nc2cccc(-c3nc4ccccc4[nH]3)c2)cc1Cl	u	23µM*	x	-87%	-2%[12.3 µM]	u
CCC(Sc1nnc(-c2ccc(OC)c(OC)c2)c(-c2ccc(OC)c(OC)c2)n1)C(=O)NC1CCCC1 (stereo not drawn)	16µM*	u	x	-21%	5%	u
CCOC(=O)c1c(C)[nH]c(CCC(=O)Nc2ccc(N(CC)CC)cc2C)c1C	13µM*	u	x	-29%	3%	0%
Cn1ccnc1CN1CCCCC1C(=O)Nc1ccc(Oc2cccnc2)cc1 (stereo not drawn)	15µM*	23µM*	55	5%	3%[56.1 µM]	-9%
CN(Cc1nccn1C)C(=O)c1ccc2nc(Cc3ccccc3F)oc2c1	-3%	18%	4	-17%	1%	-4%
Cc1ccc(NC(=S)Nc2ccc3nc(-c4ccccn4)c(-c4ccccn4)nc3c2)cc1C	26µM*	u	-9	5%	6%	-6%
Cc1c(O)cc2c(c1O)C(=O)CC(c1ccccc1)O2 (stereo not drawn)	5.8µM*	5.8µM*	63	-48%	x	u
CC(C)c1ccc(S(=O)(=O)N2CCN(C(=O)CN3C(=O)c4ccccc4C3=O)CC2)cc1	-10%	0%	30	-2%	-3%	0%
CC1=CC(C)(C)N(C(=O)CSc2nnc(-c3ccc(C)cc3)o2)c2ccc(C)cc21	u	18µM*	5	-12%	1%	u
Cc1nc(Cl)sc1C(=O)Nc1ccc(F)cc1	21%	-3%	20	-11%	x	-9%
CC1=CC2C(C)(C)CC(=O)C[C@]2(C)CC1COc1ccc2c(c1)CC(=O)C=C2 (stereo partly drawn)	-10%[9.04 µM]	-5%[9.04 µM]	x	x	6%	x
COC(=O)C1CCN(C(=O)COC(=O)CSc2ccc(C(N)=O)cc2[N+](=O)[O-])CC1	12%	-3%	22	-7%	0%	3%
COC(=O)[C@]1(C)N[C@H](c2ccc(SC3CCCCC3)cc2)[C@@H]2C(=O)N(C)C(=O)[C@@H]21	u	16µM*	22	-4%	-3%	4%
SMILES	DT40 TDP1 CPT	TDP1 cell noCPT	IL1B secr inh	HepG2 tox	TDP1 inh	TGFb SMAD3 inh
O=C(Nc1ccc(N2CCN(C(=O)c3ccccc3)CC2)cc1)c1ccc2c(c1)OCO2	15µM*	18µM*	-78*	3%	2%	2%
C=C(C)COc1ccc(-c2nc(N)ncc2Oc2ccccc2OCC)c(O)c1	u	u	-9	-102%	7%	u
CCc1ccccc1NC(=O)CN(c1ccccc1)S(=O)(=O)c1ccsc1C(=O)OC	16µM*	18µM*	x	-27%	5%	u
Cc1cc(C(=O)CSc2n[nH]c(N)n2)c(C)n1C1CC1	u	21µM*	-8	-1%	6%	-6%
CSc1ccc(CCNC(=O)c2cc3n(n2)CCCN(Cc2ccc(C)cc2)C3=O)cc1	5.8µM*	u	x	-11%	-6%	8%
O=C(NCCc1c[nH]c2ccccc12)c1ccc([N+](=O)[O-])o1	15µM*	23µM*	-87*	-34%	x	u
C=CCOC(=O)Cn1cnc2c(sc3nc(C)cc(C)c32)c1=O	5%	-17%	-71*	25%	x	38%
CCCCCCCCNCCS(=O)(=O)NC1CCCCC1	u	u	-70*	-96%	x	u
CC(C)(CNC(=O)Cc1ccc(NS(=O)(=O)c2cccc(C(F)(F)F)c2)cc1)N1CCOCC1	2%	u	-6	0%	0%	-3%
Cc1ccc(NC(=O)NCc2cccn2C)cc1C	18%	u	-12	-2%	x	-4%
Cc1nc2c(-c3ccc(F)cc3)cnn2c2c1CCC2	-9%	u	45	4%	-11%	21%
COC(=O)c1cc(Nc2cc(C)c3c(O)cccc3n2)cc(C(=O)OC)c1	21µM*	13µM*	-21	-59%	3%	u
CNC(=S)N1N=C(c2ccc(Br)cc2)CC1c1ccc(OC)cc1 (stereo not drawn)	u	9.2µM*	-11	-5%	-6%	u
C=CSc1sc(Cl)c(N2CCOCC2)c1[N+](=O)[O-]	0%	u	-105*	-3%	3%	-4%
Cc1nn(C)c(C)c1S(=O)(=O)N1CCC(C(=O)NCCC2=CCCCC2)CC1	18µM*	u	36	0%	4%	6%
